The campaign covered roughly 69,000 compounds. About 950 (1.4%) showed an effect of 50% or more. The entries come from a sample that favours strong results as a whole.
What follows are compounds tested on Mycobacterium tuberculosis (assay: Cornell M. t heat shock assay; also: in the data most compounds retested in dose-response had high values).
Assay type: functional, organism-based
Set-up: dose or concentration left out as unconfirmed
`Cl.Cn1ccnc1N1CCN(C(=O)Cc2ccc(Cl)cc2)CC1` was tested, and the “Percent Effect” value was -26.02%. In the case of `Cc1nc2c(c(C)c1CC(=O)NCc1cccs1)c(=O)[nH]n2C`, the “Percent Effect” value is reported as 11.25%. In the case of `COCCn1cncc1CN1CCCC(C(=O)Cc2ccccc2)C1` (stereo unspecified), the “Percent Effect” value is reported as 2.668%. In the case of `Cc1nc(N(C)C)nc2c1COCC21CCN(CC2CC2)C1.O=C(O)C(F)(F)F` (stereo unspecified), the “Percent Effect” value is reported as 4.702%. For `Cc1cc(C)nc(N2CC=C[C@@H]2C(=O)NCc2ccc3c(c2)OCO3)n1.Cl`, the “Percent Effect” value was 15.24%. For `O=C(Nc1ccccc1)[C@H]1C[C@@H]2CN(S(=O)(=O)c3ccccc3)C[C@H]1O2`, the “Percent Effect” value was 3.672%. For `c1cncc(COc2ccccc2CNC2CCc3ncnn3C2)c1` (stereo unspecified), the “Percent Effect” value was 103.3%. In the case of `COC(=O)C1CCN(C(=O)c2nnc3ccc(Cl)cc3n2)CC1`, the “Percent Effect” value is reported as 26.61%. With `COc1ccc(C(C)=O)cc1CN1CCn2cccc2C1C` (stereo unspecified) the “Percent Effect” value was 9.9%. `CN(Cc1ccncc1)Cc1nccn1Cc1ccccc1` was tested, and the “Percent Effect” value was 6.234%. In the case of `CCCN(Cc1ccccn1)Cc1ccccc1OC`, the “Percent Effect” value is reported as 31.04%. In the case of `COCC1c2c(cnn2C)CCN1C(=O)c1cc(C)on1.O=C(O)C(F)(F)F` (stereo unspecified), the “Percent Effect” value is reported as 28.69%. With `CCc1ccc(-c2cc(C(F)(F)F)nc(N3CCC(N)CC3)n2)cc1` the “Percent Effect” value was 103%. For `COCCN1C(=O)CC(N2CCN(c3ccccc3)CC2)C1=O` (stereo unspecified), the “Percent Effect” value was 12.72%. With `CCCn1cnnc1CNC(=O)C1COc2cc(OC)ccc2C1` (stereo unspecified) the “Percent Effect” value was -11.02%. `c1cncc(-c2ccc3c(c2)C2(CCNCC2)CC3)c1` was tested, and the “Percent Effect” value was -40.79%. `CC(C)(C)OC(=O)NCC1CCCCN1Cc1ccncc1` (stereo unspecified) was tested, and the “Percent Effect” value was 24.03%. With `CC(=O)N1CC(=O)N(c2cnn(C)c2)CC12CCN(Cc1cccs1)C2.O=C(O)C(F)(F)F` (stereo unspecified) the “Percent Effect” value was -1.108%. For `CC(C)c1nnc2n1CC(CNCc1ccsc1)CC2` (stereo unspecified), the “Percent Effect” value was -8.8%. For `CC(C)NC(=O)N(Cc1cc(O)nc2ccccc12)C(C)C`, the “Percent Effect” value was -8.593%. For `O=C(O)C(F)(F)F.O=C(c1ccccc1)N1CCOC2(CCN(Cc3cccs3)CC2)C1`, the “Percent Effect” value was -35.41%. In the case of `Cc1ncc2c(n1)CCCC2NC(=O)c1ccncc1` (stereo unspecified), the “Percent Effect” value is reported as -6.944%. `CN(C)[C@@H]1CN(Cc2cnn(C)c2)[C@@H]2COC[C@H]12.O=C(O)C(F)(F)F.O=C(O)C(F)(F)F.O=C(O)C(F)(F)F` was tested, and the “Percent Effect” value was -14.51%. With `CC(C)c1cc(C(=O)NC2CCN(CC(N)=O)CC2)nn1C(C)(C)C` the “Percent Effect” value was 17.37%. `CCN(CC(=O)NC(C)C)C(=O)c1ccc(-c2ccsc2)nc1C` was tested, and the “Percent Effect” value was -31.64%. With `Cc1nccc(CN2CC[C@H](Oc3cccc(F)c3)[C@@](C)(O)C2)n1` the “Percent Effect” value was -10.08%. With `COc1cc(N2CC[C@H]3O[C@@H](C(=O)NC4CCCC4)CC[C@H]32)ncn1.O=C(O)C(F)(F)F` the “Percent Effect” value was -0.9791%. `Cc1ccc(CN2CCC3(CCC(=O)N3CC(=O)N(C)C)CC2)s1.O=C(O)C(F)(F)F` was tested, and the “Percent Effect” value was 11.8%. In the case of `CC(=O)N1CCN(c2ccc3ccc(C(=O)NC4CCCC4)cn23)CC1`, the “Percent Effect” value is reported as 69.47%. `CC(C)CN1C(=O)C2(CCN(Cc3ccc(F)cc3)C2)c2ccccc21` (stereo unspecified) was tested, and the “Percent Effect” value was 17.34%. For `Clc1cc(CN2CCCN3CCCC3C2)c2ncccc2c1` (stereo unspecified), the “Percent Effect” value was 99%. For `CC(C)c1cc(CN2CCC(CC(=O)O)CC2)no1`, the “Percent Effect” value was 6.455%. In the case of `Cn1ccnc1CN1CC[C@H]2CO[C@H](CNc3ncccn3)[C@H]2C1.O=C(O)C(F)(F)F.O=C(O)C(F)(F)F.O=C(O)C(F)(F)F`, the “Percent Effect” value is reported as -17.85%. In the case of `CN1CC(=O)N(c2cccc(F)c2)CC12CCN(S(C)(=O)=O)C2.O=C(O)C(F)(F)F` (stereo unspecified), the “Percent Effect” value is reported as -1.241%. With `CNC(=O)c1cc(C2CCCN2)n[nH]1.Cl` (stereo unspecified) the “Percent Effect” value was 10.86%. With `Cn1cc(-c2nc(CN3CCc4c(ncn4C)C3)cs2)cn1` the “Percent Effect” value was -15.5%. With `O=C(O)C(F)(F)F.O=C(O)C(F)(F)F.O=C(O)C(F)(F)F.O=C1C[C@H]2[C@@H](CCN2Cc2ccccn2)N1Cc1cccnc1` the “Percent Effect” value was -6.498%. In the case of `c1ccc(O[C@H]2C[C@@H]3CN(Cc4cnccn4)C[C@@H]3C2)cc1`, the “Percent Effect” value is reported as -8.402%. With `Cc1cnn(CC2CCCN2CC(=O)Nc2cc(C(C)C)no2)c1` (stereo unspecified) the “Percent Effect” value was 98.13%. For `CCCC(O)CN1CCC(=O)N(CCOC)Cc2cc3c(cc21)OCO3` (stereo unspecified), the “Percent Effect” value was 26.79%. `Cc1nc(-c2ccc(F)cc2)cc(C2CCNCC2)n1` was tested, and the “Percent Effect” value was -9.323%. In the case of `CC(C)CCc1nc(CNCC2CCCN2c2cccnn2)cs1` (stereo unspecified), the “Percent Effect” value is reported as 75.49%. For `COc1cccc2sc(N3CCN(C(=O)c4cc(C)on4)CC3)nc12`, the “Percent Effect” value was 101.6%. In the case of `c1sc(C2CCCC2)nc1CN1CCn2c(nnc2C2CC2)C1`, the “Percent Effect” value is reported as 55.31%. For `Cc1ccc(CN2CCC3(CC2)C(c2ccccc2)CC(=O)N3C)o1.O=C(O)C(F)(F)F` (stereo unspecified), the “Percent Effect” value was 26.84%. `Cc1cc(C)cc(Nc2nc(C)cc(=O)n2CC(=O)NC(C)C)c1` was tested, and the “Percent Effect” value was 5.735%.

From ChEMBL document CHEMBL3988442, “University of Dundee, Small-Polar-MMV Screening Library” (2021)
